Experimental data reported in the supplement of paper PMC3898565.
± gives the uncertainty stated by the source.

test system: U87; experiment: cell viability relative to vehicle control; higher = less growth inhibition (less active); details: 10 µM; 72 h
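Also: viable cell number estimated from Alamar Blue fluorescence read at 560/90, part of a single-dose primary screen of an FDA-approved drug library.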

Row | SMILES | cell viability
1 | Cc1ccnc2c1NC(=O)c1cccnc1N2C1CC1 [Viramune] | 107 ± 3.4%
2 | CC(=O)OCC(CCn1cnc2cnc(N)nc21)COC(C)=O | 104.2 ± 0.4%
3 | O=C1c2c(O)cc(O)cc2O[C@H](c2ccc(O)c(O)c2)[C@H]1O (racemic) | 85.3 ± 2.2%
4 | CO[C@H]1/C=C/O[C@@]2(C)Oc3c(C)c(O)c4c(O)c(c5c(nc6cc(C)ccn65)c4c3C2=O)NC(=O)/C(C)=C\C=C\[C@H](C)[C@H](O)[C@@H](C)[C@@H](O)[C@@H](C)[C@H](OC(C)=O)[C@@H]1C | 96.1 ± 1.3%
5 | COc1ccc2cc([C@H](C)C(=O)O)ccc2c1 | 106 ± 1.4%
6 | O=c1c(-c2ccccc2)c1-c1ccccc1 [diphenylcyclopropenone] | 77.4 ± 6.9%
7 | O=C1CN2Cc3c(ccc(Cl)c3Cl)N=C2N1 | 103 ± 2.1%
8 | Nc1nc2ccc(Cl)cc2c2nc(-c3ccco3)nn12 | 93.4 ± 5.3%
9 | O=C1CC2(CCCC2)CC(=O)N1CCNCC1COc2ccccc2O1 (configuration not stated) | 110.4 ± 0.75%
10 | Cc1sc(N)c(C(=O)c2cccc(C(F)(F)F)c2)c1C | 109 ± 1.8%
11 | Cc1c(OCC(F)(F)F)ccnc1C[S+]([O-])c1nc2ccccc2[nH]1 (configuration not stated) | 104.7 ± 0.78%
12 | COc1cc(C[C@@H](CO)[C@H](CO)Cc2ccc(O)c(OC)c2)ccc1O | 96.4 ± 14%
13 | C=CCc1ccc(O)c(-c2ccc(O)c(CC=C)c2)c1 | 100.7 ± 1%
14 | C#C[C@]1(O)CC[C@H]2[C@@H]3[C@H](C)CC4=C(CCC(=O)C4)[C@H]3CC[C@@]21C | 106 ± 2.1%
15 | CN1CCN(CCCN2c3ccccc3Sc3ccc(C(F)(F)F)cc32)CC1 [Trifluoperazine] | 103 ± 0.17%
16 | CC(C)NCC(O)COc1ccc(COCCOC(C)C)cc1 (configuration not stated) | 104 ± 2.4%
17 | CC(C)(C)NC(=O)[C@H]1CC[C@H]2[C@@H]3CC[C@H]4NC(=O)C=C[C@]4(C)[C@H]3CC[C@]12C | 104.8 ± 0.76%
18 | CC(C)NCC(O)COc1ccc(CCOCC2CC2)cc1 (configuration not stated) [Betaxolol] | 100.4 ± 0.2%
19 | Nc1nc(O)c2ncn(CCC(CO)CO)c2n1 | 103 ± 2.2%
20 | O=C1N[C@H](C(=O)O)CS1 [4-Thiazolidinecarboxylic acid, 2-oxo-, (R)- [CAS]] | 101.1 ± 0.43%
21 | CN1CC(=O)N2[C@H](c3ccc4c(c3)OCO4)c3[nH]c4ccccc4c3C[C@@H]2C1=O | 107 ± 1.3%
22 | OCCN1CCN(CCCN2c3ccccc3Sc3ccc(C(F)(F)F)cc32)CC1 [Fluphenazine] | 104.3 ± 0.93%
